Laboratory results from PubChem BioAssay AID1347073 (National Center for Advancing Translational Sciences (NCATS), 2019).
In all, about 45,000 compounds went through this assay and about 200 (0.44%) were called active. Another 7% or so got no clear call; they are omitted. What follows is part of a selection rich in actives, with near analogues and random picks from the rest. A number with no mark means an inactive call. The call rests on the fitted dose curve; in most records, active means well fitted activation curve with a large enough effect; inconclusive means small, poorly fitted or top-dose-only effect; inactive means no such curve, though single readings can be large or run the other way.

experiment: qHTS of TDP-43 Inhibitors: NCGC Sytravon Library Screen; conditions: yeast TDP-43 toxicity rescue, BacTiter-Glo growth, 24 h; series mostly up to 46.1 µM; growth rescue (activation): at the top concentration; further: nearly all actives have a fitted effect of over 55% in size; on growth rescue (activation): 0% is about no effect
From the text: The goal of this project is to identify new chemical probes capable of reversing the toxicity associated with TDP-43 which is associated with frontotemporal lobar degeneration and amyotrophic lateral sclerosis. These compounds will provide a complementary approach to deciphering the tangled mechanisms of toxicity and protection that we have uncovered through genome-wide genetic screens and are beginning to uncover in a large-scale proteomics analysis with mass spectroscopy. To this end, a miniaturized assay was developed to be screened against the Molecular Libraries Small Molecule Repository (MLSMR) to discover TDP-43 inhibitors. Please note that in the set-up this yeast-based assay compounds that inhibit as TDP-43, have a read-out as activators. NIH Chemical Genomics Center [NCGC] NIH Molecular Libraries Probe Centers Network [MLPCN] Assay Submitter (PI): Susan Lindquist, Whitehead Institute/MIT MLPCN Grant: R21 NS060957
Dispense 2.5 microL yeast galactose medium per 1536-well plate, pin compound, dispense 2.5 microL TDP-43 expressing yeast in galactose medium at OD600=0.02 (pregrown in raffinose medium to mid-log phase) per well, incubate for 24 hr at 30 deg C, and cell growth will be measured using 5 microL of Bactiter/Glo reagent to entire plate and read using Luminescence Protocol in ViewLux.
Potency means the concentration at half of the fitted maximal effect.

Structure (SMILES)	growth rescue (activation) [%]	Potency
CC(CN1CCC(n2nccc2NC(=O)C2CCCC2)CC1)c1ccccc1 (centres undefined)	16.5	–
COc1cccc(CNc2nc(C(F)(F)F)nc3ccccc23)c1	–	15.8 µM (active)
CCN(CC)C(=O)CN(c1cccc([N+](=O)[O-])c1)S(=O)(=O)c1ccccc1	-34.4	–
O=C(NCCc1ccc(F)cc1)c1n[nH]c2ccccc12	28.9	–
O=c1[nH]oc(O)c1-c1ncc(C(F)(F)F)cc1Cl	-3.8	–
O=C(CN1C(=O)NC2(CCCCCC2)C1=O)Nc1ccc([N+](=O)[O-])cc1	26.5	–
O=C(c1cccs1)c1cn(CCOc2ccc(Cl)cc2)c2ccccc12	-4.83	–
COc1ccc(CN(C)Cc2nc3cc(OC)c(OC)cc3c(=O)[nH]2)c(OC)c1	5.3	–
COc1ccc(OCC(=O)NNC(=O)c2cccc(C)c2)cc1	5.1	–
COC(=O)c1ccc(CN2CCC(CO)(Cc3ccc(OC)cc3)CC2)cc1	-3.6	–
COCCCNC(=S)N1CCCC(c2nc3cc(C)c(C)cc3[nH]2)C1 (centres undefined)	8.91	–
O=C1NC(c2ccc(-c3ccccc3[N+](=O)[O-])o2)C(C(=O)c2ccc(Cl)cc2)C(O)(C(F)(F)F)N1 (centres undefined)	7.15	–
COC(=O)CCNC(=O)c1ccc2[nH]c(C)c(C)c2c1	-8.44	–
COc1ccc(-c2nc(N)sc2C2(O)C(=O)Nc3c(Br)cc(F)cc32)cc1OC (centres undefined)	19.9	–
Cc1ccc(C(=O)NC2CCN(C(=O)Nc3ccc(F)cc3)CC2)cc1	5.39	–
O=C1c2ccccc2S(=O)(=O)N1CC(O)Cn1c2ccccc2c2ccccc21 (centres undefined)	–	12.6 µM (active)
CCCC(=O)Nc1ccc2c(c1)nc(CCNC(=O)c1ccco1)n2C	-7.12	–
Cc1cccc(NC(=O)c2nc(S(=O)(=O)Cc3ccccc3)ncc2Cl)c1	–	12.6 µM (active)
CN(CC(=O)NC(=O)Nc1ccccc1F)Cc1ccccc1	-6.54	–
Cc1ccc(-c2noc(CNC(=O)c3ccoc3C)n2)cc1	-6.36	–
COc1ccc(S(=O)(=O)N2CCOCC2)cc1NC(=O)CSc1nnc(NC2CC2)s1	8.11	–
Cc1ccc(C)c(NC(=O)c2ccc3nccnc3c2)c1	-4.87	–
O=C(Nc1ccc(F)cc1)N1CCN(c2ccc(F)cc2)CC1	-2.13	–

Structure (SMILES)	growth rescue (activation) [%]	Potency
c1cc(-c2ccc3[nH]ccc3c2)n2ccnc2c1	-5.58	–
COCCNC(=O)C1(C)CCCN(Cc2cccc(F)c2)C1 (centres undefined)	-16.4	–
Cc1ccc(NC(=O)CSc2nnc(CNC(=O)c3ccccc3F)o2)cc1	-1.92	–
Cc1ccc(SCC(=O)NNC(=O)c2ccc(S(C)(=O)=O)cc2)cc1	-21.6	–
O=C(C(Cl)Cl)N1CCN(c2ccccn2)CC1	7.4	–
CC(Oc1ccccc1F)C(=O)NN (centres undefined)	7.92	–
CC(C)(C)NC(=O)C(=O)NN=C1CCCCCCC1	5	–
O=C(Cc1ccccc1)Nc1c(Cl)ccc2nsnc12	-0.414	–
COc1cccc(CC2(CO)CCN(Cc3cnc(-c4cccc(C)c4)nc3)CC2)c1	8.67	–
Cn1c(NCc2cccnc2)nc2cc(-c3ccc(F)cc3)sc2c1=O	0.425	–
CC(=O)Nc1ccc(NC(=S)NC(=O)c2ccc([N+](=O)[O-])c(C)c2)cc1	12.6	–
Cc1cc(C)cc(N(CC(=O)NCCSCc2ccco2)S(C)(=O)=O)c1	-12.8	–
CCCCN(CC)CCCNC(=O)c1ccc(CSc2nc3ccncc3[nH]2)cc1	9.62	–
CC(=O)C1=C(C)NC2=C(C(=O)CC(C)(C)C2)C1C (centres undefined)	7.05	–
CC1(C(=O)NS(=O)(=O)Cc2cccc(Cl)c2)CCN1C(=O)Cc1ccc(Cl)cc1Cl (centres undefined)	6.35	–
OC(c1ccc(F)cc1)c1ncc(-c2cccc(C(F)(F)F)c2)[nH]1 (centres undefined)	14.7	–
CCc1cc(-c2nnc(SCC(=O)NC3CC3)n2C)cs1	0.827	–
Cc1cccc(C(=O)NCC(=O)OCC(=O)N2CC3(C)CC2CC(C)(C)C3)c1 (centres undefined)	2.65	–
Cc1nc(C(F)(F)F)ccc1C(=O)N1CCC1(C)C(=O)NS(=O)(=O)c1ccccc1 (centres undefined)	14	–
CC(C)c1ccc(N(C(=O)c2ccco2)C(C(=O)NC2CCCC2)c2cccnc2)cc1 (centres undefined)	13.8	–
COc1cccc(CC(=O)Nc2nc(-c3ccc(OC)c(OC)c3)cs2)c1	14.4	–
N#Cc1nc(Cc2cccc3ccccc23)oc1NCc1ccc2c(c1)OCO2	–	12.6 µM (active)
O=c1c(-c2ccc(Cl)cc2)[n+]([O-])c2ccccc2n1OCc1nc2ccccc2[nH]1	-4.37	–

Structure (SMILES)	growth rescue (activation) [%]	Potency
COc1ccc(-c2[nH]ncc2CN(C)Cc2cc(C)[nH]n2)c(F)c1	-11.4	–
CNCC(O)CN1CCN(c2ccccc2OC)CC1 (centres undefined)	-12.4	–
O=C(c1ccc(F)cc1)N1CCC(n2nnc3ccccc32)CC1	1.07	–
Cn1cc(CN2CCCCC2c2ccccn2)c(-c2ccc3c(c2)OCCO3)n1 (centres undefined)	-18.4	–
Cc1ccc(C)c(NC(=O)CN(C)C(=O)COc2ccc3ccccc3c2)c1	-0.898	–
CC(=O)N1CCN(C(=O)C2(NC(=O)Nc3ccc(C)cc3)CCCCC2)CC1	14.2	–
CCN(CC(=O)NC(C)C)C(=O)c1cc(S(=O)(=O)N2CCCCC2)ccc1N1CCCCC1	5.21	–
Cc1nn(-c2ccccc2)c2c1C(c1cccc([N+](=O)[O-])c1)N(c1ccccc1)C(=O)N2 (centres undefined)	-1.22	–
S=C(Nc1ccc(Br)cc1Cl)NC1CCN(Cc2ccccc2)CC1	1.2	–
CCc1ccc(OC2(C)CCN(CCOc3ccc(C)cc3)C2)cc1 (centres undefined)	16.9	–
COc1ccc(CNC(=O)CN2C(=O)c3ccccc3S2(=O)=O)cc1	-1.25	–
Oc1ccccc1C=NC1CCCCC1N=Cc1ccccc1O (centres undefined)	1.52	–
CC(=O)Oc1ccc2c(=O)oc(-c3ccc([N+](=O)[O-])cc3)nc2c1	6.06	–
CC(C(=O)O)n1cnc2sc3c(c2c1=O)CCCC3 (centres undefined)	3.86	–
CSc1ccc(C(=O)C2CCCN(C(=O)c3ccc(C)nc3)C2)cc1 (centres undefined)	7.96	–
COc1ccc(NC(=O)NC(C)c2c(-n3cccc3)sc(C)c2C)cc1OC (centres undefined)	1.24	–
C=CCN1C(=O)C(O)(CC(=O)c2ccccn2)c2ccccc21 (centres undefined)	2.18	–
COc1ccc(CN2CCC(C)(Oc3cccc(F)c3)C2)c2ccccc12 (centres undefined)	-7.83	–
COc1ccc2cc(S(=O)(=O)Nc3ccccn3)ccc2c1	16	–
O=C1c2ccccc2C(=O)c2c1cccc2N1CCN(C/C=C/c2ccccc2)CC1	24.5	–
CC(C(=O)Nc1ccc(F)c(F)c1F)N1CCCCCC1 (centres undefined)	14.6	–
O=C(O)CC1(CC(=O)Nc2cccc(C(F)(F)F)c2)CCCC1	19.5	–
CCCn1c(=N)n(CC(O)COc2ccccc2OC)c2ccccc21 (centres undefined)	4.92	–
